Laboratory results as given in PubChem BioAssay AID504332 (National Center for Advancing Translational Sciences (NCATS), 2011).
Several values for one entry are separate records, joined by “and”; a condition that tells them apart may be missing. Equal entries are not always repeated. The campaign covered roughly 350,000 compounds. About 31,000 (8.9%) were called active. Another 15% or so got no clear call; they are omitted. The call rests on the fitted dose curve; in most records, active means well fitted inhibition curve with a large enough effect; inconclusive means small, poorly fitted or top-dose-only effect; inactive means no such curve, though single readings can be large or run the other way. The list comes from a sample in which actives are over-represented; it also holds similar structures and randomly drawn compounds. More than one record can exist for a structure, and the calls need not agree.

target: Histone-lysine N-methyltransferase EHMT2 (Homo sapiens) (UniProt Q96KQ7); test: qHTS Assay for Inhibitors of Histone Lysine Methyltransferase G9a; conditions: G9a H3K9 monomethylation, AlphaScreen, 2 h; series mostly up to 59 µM; further: nearly all actives have a fitted effect of over 75% in size
Sequence (Q96KQ7 913-1193 limits assumed): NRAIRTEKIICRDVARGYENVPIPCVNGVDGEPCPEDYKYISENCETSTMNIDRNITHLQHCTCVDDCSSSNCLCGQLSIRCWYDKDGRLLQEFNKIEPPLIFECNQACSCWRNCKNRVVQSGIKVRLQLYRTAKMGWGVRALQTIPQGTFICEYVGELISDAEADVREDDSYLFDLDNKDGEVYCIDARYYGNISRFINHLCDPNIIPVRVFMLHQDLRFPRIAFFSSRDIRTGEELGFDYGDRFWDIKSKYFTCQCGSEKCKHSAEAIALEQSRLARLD
How it was run: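 Chemiluminescent proximity detection of H3K9 monomethylation, read after 10 min bead incubation in the dark. Reaction: 20 nM G9a, 500 nM biotin-H3K9 peptide, 20 uM SAM cofactor, 2 h, room temperature, following 15 min enzyme-compound preincubation.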
On the % scale 0 is the no-effect control and ±100 the full control effect; potency means the concentration at half of the fitted maximal effect.

Potency, inactive:
CC(=O)c1nc2ccccc2n1Cc1ccccc1
O=C(O)CCn1c(Cc2ccccc2)nc2ccccc21
COc1ccccc1C(=O)N(Cc1ccc(C)o1)C1CCS(=O)(=O)C1 (stereo not drawn)
O=C(Cn1c(=O)sc2ccccc21)Nc1nc2c(s1)CCCC2
O=C(Nc1nnc(-c2ccccc2F)s1)c1ccccc1F
O=c1c2ccccc2nc2n1C(CSCc1cccc(C(F)(F)F)c1)CS2 (stereo not drawn)
CCOc1ccccc1Nc1ccc2nonc2c1[N+](=O)[O-]
COc1cccc(C(=O)Nc2nnc(S(=O)(=O)N3CCCCC3)s2)c1
COc1ccc(S(=O)(=O)NCc2cccn2Cc2cccc(C)c2)cc1
COCCCN(C(=O)CSCc1ccc(C)cc1)c1c(N)n(Cc2ccccc2)c(=O)[nH]c1=O
COc1ccc(NC(=O)CN(C)C(=O)c2cccc(S(=O)(=O)N3CCN(c4ccccc4)CC3)c2)cc1
CCOC(=O)c1c(S(=O)(=O)N2CCCC(C(=O)NCc3ccc(F)cc3)C2)c(C)n(CC)c1C (stereo not drawn)
CCOC(=O)CSc1nc2sc3c(c2c(=O)[nH]1)CC(C)(C)OC3
O=C(CSc1nnc(CNC(=O)c2ccc(F)cc2)o1)Nc1ccc2c(c1)OCO2
O=C(Nc1ccc(Br)cc1)c1ccc(Br)c(S(=O)(=O)NCc2ccccc2)c1
CCN(CC(=O)Nc1c(F)cccc1F)C(=O)C1CCC1
O=C(c1ccco1)n1nc(-c2ccc(Cl)cc2)nc1NCc1ccccc1
Cc1cccc2cc(CN(Cc3cccs3)C(=S)NCc3ccco3)c(=O)[nH]c12
Cc1cccc(N2CCN(C(=O)CCn3c(=O)c4cccn4c4cccnc43)CC2C)c1 (stereo not drawn)
O=C1CCC([N+](=O)[O-])C(c2ccccc2Br)N1 (stereo not drawn)
Cc1ccc(CNC(=O)C(=O)c2cn(CC(=O)N3CCCC3)c3ccccc23)cc1
CCOC(=O)N1CCN(CCC(=O)Nc2cc(OC)ccc2OC)CC1
CC(C)(C)c1ccc(C(=O)NCCn2c(N)c(C#N)c3nc4ccccc4nc32)cc1
COc1ccccc1C(=O)OCc1cc(=O)n2nc(-c3cccs3)sc2n1
Cc1cccc(N2CCN(C(=O)c3cccc(S(=O)(=O)N4CCc5ccccc5C4)c3)CC2C)c1 (stereo not drawn)
Cc1cc(NC(=O)CSc2nc3cc(Cl)ccc3c(=O)n2Cc2ccco2)no1
COc1cccc2cc(C(N)=O)/c(=N\NC(=O)c3ccccc3)oc12
Cc1cccc(NC(=O)c2ccc(F)c(S(=O)(=O)N(C)C3CCCCC3)c2)c1
O=C(COc1ccccc1)N1CCc2ccccc2C1
COc1ccccc1CNS(=O)(=O)c1cc(C(=O)NCc2ccccn2)c(Cl)cc1Cl
CCN(c1ccccc1)S(=O)(=O)c1cc(C(=O)NCc2ccccn2)ccc1C
O=C1c2cccc3cc(Br)cc(c23)C(=O)N1Nc1ccccc1
O=S(=O)(c1ccc2nc(N3CCN(c4cccc(Cl)c4)CC3)ccc2c1)N1CCCCC1
CCN(C(=O)CSc1nnc(-c2ccc(OC(F)F)cc2)n1N)C1CCS(=O)(=O)C1 (stereo not drawn)
Cc1ccc(N(C)C(=O)C2CCN(S(=O)(=O)c3ccc4c(c3)CCCN4C(=O)C3CCC3)CC2)cc1
Cc1cc(C)c(OCC(=O)N/N=C/c2ccco2)c(C)c1
O=C(Nc1ccn(Cc2ccccc2)n1)c1cccc(F)c1
Cn1c(=O)c2c(ncn2CC(=O)Nc2cccc(C(F)(F)F)c2)n(C)c1=O
CCN(CC)S(=O)(=O)c1ccc(Cl)c(C(=O)NC(C)C(c2cccs2)N2CCCC2)c1 (stereo not drawn)
COCCNC(=O)CCCN1C(=O)c2ccccc2Sc2ncccc21
CCc1c(C)sc(NC(=O)/C=C/c2ccc3c(c2)OCO3)c1C(=O)OC
CCCC(=O)N1CCN(c2nc3c(OC)ccc(C)c3s2)CC1
COc1ccc(NC(=O)CSc2nc3ccccc3n2CC(=O)N2CCCCC2C)cc1 (stereo not drawn)
CCCSc1ncc(Cl)c(C(=O)Nc2sc3c(c2C(=O)NCCOC)CCCC3)n1
CN(C(=O)COC(=O)CCCc1c[nH]c2ccccc12)c1c(N)n(Cc2ccccc2)c(=O)[nH]c1=O
O=C(CSc1nnc(-c2ccco2)o1)NCC(=O)c1ccccc1
COc1cccc(NC(=O)N2CCN(C(=O)c3nsc4ccccc34)CC2)c1
CCc1ccccc1NC(=O)c1cnn(-c2ccc(F)cc2)c1C1CCNCC1
CCN(Cc1ccccc1)S(=O)(=O)c1ccc2c(c1)CCCN2C(C)=O
COc1ccc(C)cc1N(C)C(=O)c1c(C)oc2ncnc(N3CCOCC3)c12
O=c1c(-c2ccccc2Cl)c[nH]n1-c1ccccc1
Cn1c(=O)c2c(nc(NCCc3ccccc3)n2Cc2ccccc2Br)n(C)c1=O
CCCCN(C)CCCNC(=O)CN1N=C(c2ccc(OC)cc2)CCC1=O
Cc1cc(C)c(NC(=O)c2cc3sc(Cl)cc3n2C)c(C)c1
Cc1ccc(C)c(N2C(=O)N(Cc3c(F)cccc3Cl)c3ccccc3S2(=O)=O)c1
CC(CNC(=O)c1ccc(N)cc1)NC(=O)c1ccc(N)cc1 (stereo not drawn)
OCc1cnc(SCc2ccc(F)cc2)n1Cc1ccc(F)cc1
COc1ccccc1C(=O)NC(=S)Nc1ccccc1N1CCCCC1
COc1cccc(CNC(=O)C(=O)NCC(c2cccs2)S(=O)(=O)c2ccccc2)c1 (stereo not drawn)
O=C(CSc1n[nH]c(-c2cccnc2)n1)Nc1ccc(Cl)cc1

Potency, active:
COC(=O)c1ccc(C(=O)OC)c(NC(=S)N2CCN(c3ccc(F)cc3)CC2)c1 44.7 µM
CC(C)Cn1c(CCC(=O)O)ccc1-c1cccs1 17.8 µM
CS(=O)(=O)c1ccc2c(c1)SC1=NC(=O)/C(=C/c3ccco3)C(=N)N12 50.1 µM
S=C(NNC(=S)NC1CC2C=CC1C2)NC1CC2C=CC1C2 (stereo not drawn) 2 µM
Cc1cc(C2=NNC(=Nc3ccc(S(=O)(=O)N4CCOCC4)cc3)SC2)c(C)n1CC1CCCO1 (stereo not drawn) 7.94 µM
COc1ccc(C2OC(=O)CC2C(=O)NC(C)C)cc1 (stereo not drawn) 28.2 µM
CCCN(CCC)c1nc2c(C)cccn2c(=O)c1/C=C1/SC(=S)N(Cc2ccco2)C1=O 39.8 µM
O=C(Nc1nnc(S(=O)(=O)N2CCCCCC2)s1)c1cccc(Br)c1 8.91 µM
COc1ccc2c(CC(=O)OCC(=O)Nc3ccccc3[N+](=O)[O-])coc2c1 11.2 µM
Cc1cccc(N2CC(C(=O)Nc3ccccc3N3CCCC3)CC2=O)c1C (stereo not drawn) 70.8 µM
O=C(Nc1ccc(N2CCOCC2)cc1)c1ccc(-c2ccccc2[N+](=O)[O-])o1 17.8 µM
O=C(CSc1nccn1C1CCCC1)Nc1cc(C(F)(F)F)ccc1Cl 12.6 µM
CC(CN1CCCCC1)c1ccccc1 (stereo not drawn) 11.2 µM
Cc1cc(C)c(/C=C2\C(=O)Nc3ccccc32)[nH]1 4.47 µM and 16.8 µM
N#C/C(=C\c1ccc(O)c(O)c1)C(=O)NCc1ccccc1 5.01 µM and 5.62 µM and 4.74 µM
CN1/C(=c2/s/c(=C3/C(=O)N(c4ccccc4)NC3=Nc3ccccc3)n(C)c2=O)C(C)(C)c2ccccc21 10 µM
COC(=O)c1ccc(COc2ccc(/C=C/C(=O)c3ccc(OC)c(CSCC(=O)O)c3)cc2OC)cc1 39.8 µM
COC(=O)Cc1[nH]n(-c2nc3ccccc3s2)c(=O)c1C(C)=Nc1ccc(OC)cc1 2.82 µM

Potency, inactive and 35.5 µM (active):
O=C1c2ccccc2C(=O)C1c1ccccc1

activity, negative = inhibition, inactive:
C=CCSc1nc2c(c(=O)[nH]c(=O)n2C)n1Cc1ccccc1 30.7% [at 102 µM]
COc1cc(C#Cc2ccc3cc(CCCO)oc(=O)c3c2)cc(OC)c1 -2.15% [at 0.501 µM]
Cc1ccc(-c2cc(C(=O)N3CCc4ccccc4C3)no2)cc1 2.95% [at 102 µM]
CCCc1ccc(C(=O)COC(=O)CN2C(=O)NC3(CCCCC3C)C2=O)cc1 (stereo not drawn) -4.43% [at 12.7 µM]
COc1ccccc1-c1nc(C#N)c(N2CCC(C(N)=O)CC2)o1 -5.97% [at 102 µM]
COc1ccc(C2=NN(c3nc4ccccc4s3)C(=O)C2)cc1 -37.4% [at 102 µM]
CC(C)COc1ccc(C(=O)OCC(=O)NCCC2=CCCCC2)cc1 -4.08% [at 102 µM]
COC(=O)c1ccc(-c2c(-c3ccccc3)ncc3cc(OC)c(OC)cc23)cc1 -32.8% [at 0.501 µM]
CCN(CC)C(CNC(=O)CSc1nnnn1-c1cccc(F)c1)c1ccco1 (stereo not drawn) 5.11% [at 12.7 µM]
CN1CCN(C(=O)CCc2nc(-c3ccc(Cl)cc3)no2)CC1 0.644% [at 102 µM]
N#Cc1cccc(NC(=O)C2CCCN(C(=O)c3ccc(Cl)cc3)C2)c1 (stereo not drawn) 10.9% [at 12.7 µM]
CC1CCCCC1NC(=O)c1cn(C)c2ccc(S(=O)(=O)N3CCOCC3)cc2c1=O (stereo not drawn) -4.36% [at 102 µM]
Cc1cc(C)c(/C=C2\C(=O)Nc3ccccc32)[nH]1 -50.4% [at 12.7 µM]
C[C@H](NC(=O)c1[nH]cnc1C(=O)Nc1nccs1)c1ccccc1 8.27% [at 0.501 µM]
CC1(C)CC(=O)c2ccc(O)cc2O1 43.9% [at 102 µM]
CN1CCN(C(c2cc3cc4c(cc3[nH]c2=O)OCCO4)c2nnnn2C2CCCC2)CC1 (stereo not drawn) -7.18% [at 102 µM]
COc1ccccc1N1CC(C(=O)NCCN2C(=O)S/C(=C\c3cccnc3)C2=O)CC1=O (stereo not drawn) 2.97% [at 12.7 µM]
NS(=O)(=O)c1ccc(CCNC(=O)CN2C(=O)c3ccccc3S2(=O)=O)cc1 -0.171% [at 102 µM]
CC(=O)Nc1ccc(OCC(=O)NCc2ccc(C)cc2)cc1 -2.76% [at 102 µM]
